Measurements as given in PubChem BioAssay (EPA / NIEHS).
Values joined by “and” are separate entries in the source; they are usually repeats but may differ in a detail not shown here. Equal values may be shown once. Records with an inconclusive call do not appear. The source holds several records for some structures; these can differ, active in one and inactive in another. Active and inactive are the calls of the source. Rule for the calls, unless noted: active = hit-call score of the fitted dose curve at least 0.9, where 1 is the maximum; inconclusive = response in the unintended direction; inactive = score below 0.9.

Experiments:
[1] = CCTE_Deisenroth_AIME_384WELL_CTox_Active: Cytotoxicity Assessment (CTOX) in CCTE's 384-well Estrogen Receptor Transactivation Assay with AIME metabolic competence (metabolism positive), Deisenroth Lab (AID 2284037);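 note: chemicals first conditioned 2 h by alginate-bound induced rat liver S9 before cells; activity means signal loss indicating cell death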
Procedure, shortened: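 Chemicals pre-incubated 2 hours with alginate-immobilised phenobarbital/beta-naphthoflavone-induced male Sprague Dawley rat liver S9, then conditioned medium applied 24 hour to VM7Luc4E2 cells. Viability by fluorogenic protease substrate; 10-point series 0.002 - 200 uM.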

[2] = biological target: Estrogen receptor (Homo sapiens) (UniProt P03372); assay: CCTE_Deisenroth_AIME_384WELL_LUC_Inactive: CCTE's 384-well Estrogen Receptor Transactivation Assay without AIME metabolic competence (ERTA luciferase; metabolism negative), Deisenroth Lab (AID 2284038);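 note: VM7Luc4E2 breast cells given medium preincubated 2 h with S9-free microspheres; hits raise estrogen receptor luciferase signal so potencies reflect agonists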
Chain of Estrogen receptor (Homo sapiens) (P03372 whole entry, looked up): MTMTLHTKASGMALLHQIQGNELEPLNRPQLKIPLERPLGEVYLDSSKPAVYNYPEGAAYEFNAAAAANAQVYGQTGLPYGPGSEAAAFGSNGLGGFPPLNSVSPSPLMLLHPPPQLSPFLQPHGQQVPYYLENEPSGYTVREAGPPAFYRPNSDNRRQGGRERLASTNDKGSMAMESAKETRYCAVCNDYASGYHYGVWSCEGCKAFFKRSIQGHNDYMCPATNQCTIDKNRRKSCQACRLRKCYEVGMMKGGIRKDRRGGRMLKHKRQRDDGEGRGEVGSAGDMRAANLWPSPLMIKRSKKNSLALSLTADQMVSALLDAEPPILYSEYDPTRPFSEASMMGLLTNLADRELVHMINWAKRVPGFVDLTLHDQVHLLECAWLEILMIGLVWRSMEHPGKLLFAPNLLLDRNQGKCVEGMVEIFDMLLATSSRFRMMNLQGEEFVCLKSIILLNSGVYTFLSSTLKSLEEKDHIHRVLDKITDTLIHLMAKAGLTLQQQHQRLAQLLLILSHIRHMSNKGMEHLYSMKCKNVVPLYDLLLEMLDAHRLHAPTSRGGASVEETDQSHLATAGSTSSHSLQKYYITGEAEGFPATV
Procedure, shortened: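 Chemicals (10-point series, 0.002 - 200 uM) were incubated 2 hours with alginate-water microsphere lids lacking S9, then the conditioned medium was transferred to VM7Luc4E2 breast cells for 24 hour. Luciferase induction was read by bioluminescence, fitted upward relative to 17beta-estradiol.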

[3] = CCTE_Deisenroth_AIME_384WELL_CTox_Inactive: Cytotoxicity Assessment (CTOX) in CCTE's 384-well Estrogen Receptor Transactivation Assay without AIME metabolic competence (metabolism negative), Deisenroth Lab (AID 2284039);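 note: cell viability via live-cell protease substrate cleaved to fluorescent probe; cells exposed 24 h to medium preincubated 2 h with alginate-water beads without S9; loss of fluorescence signal means loss of viability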
Procedure, shortened: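 Fluorescent protease-substrate viability readout after 24 h exposure of VM7Luc4E2 cells to conditioned medium. Chemicals (0.002–200 uM) first sat 2 h over alginate-water beads, no S9. Data fitted bidirectionally, loss of signal meaning viability loss.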

[4] = biological target: Estrogen receptor (Homo sapiens) (UniProt P03372); assay: CCTE_Deisenroth_AIME_384WELL_LUC_Active: CCTE's 384-well Estrogen Receptor Transactivation Assay with AIME metabolic competence (ERTA luciferase; metabolism positive), Deisenroth Lab (AID 2284030)
Procedure, shortened: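 Test chemicals (10-point series, 0.002 - 200 uM) were preincubated 2 hours with alginate-immobilized phenobarbital/beta-naphthoflavone-induced male Sprague Dawley rat liver S9; conditioned medium then went onto VM7Luc4E2 breast cells for 24 hour. Luciferase gain-of-signal fitted relative to 17beta-estradiol.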

[5] = CCTE_Shafer_MEA_dev_firing_rate_mean: CCTE's Neural Network Formation Assay for Mean Firing Rate, Shafer Lab (AID 2284031; active = hit-call score of the fitted dose curve at least 0.9, where 1 is the maximum; inactive = score below 0.9)
Procedure, shortened: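 Primary rat cortical neurons on 48-well, 16-electrode MEAs (PEI-coated, laminin at plating), exposed from day 0 with compound renewed at DIV 5 and 9. Spikes recorded DIV 5, 7, 9, 12; well-mean firing rate collapsed to trapezoidal AUC, loss-of-signal vs DMSO.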

[6] = CCTE_Shafer_MEA_dev_per_burst_spike_percent: CCTE's Neural Network Formation Assay for Percent of Spikes in a Burst, Shafer Lab (AID 2284032; active = hit-call score of the fitted dose curve at least 0.9, where 1 is the maximum; inactive = score below 0.9;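 for AC50: fitted as a decrease in burst spike percentage below DMSO baseline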)
Procedure, shortened: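 Rat primary cortical neurons on 16-electrode MEA wells, dosed from plating day 0 for 12 days with renewal on DIV 5 and 9; spikes-in-bursts percentage averaged over bursting electrodes, collapsed as AUC across days 5, 7, 9, 12; loss direction versus DMSO.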

[7] = CCTE_Shafer_MEA_dev_active_electrodes_number: CCTE's Neural Network Formation Assay for Number of Active Electrodes, Shafer Lab (AID 2284040);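 for AC50: potency for loss of active electrodes versus DMSO so lower counts are hits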
Procedure, shortened: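 Rat cortical primary cultures, 1.5 x 10^5 cells/well, PEI-coated MEA, laminin drop. Continuous exposure DIV 0–12; full media/compound change DIV 5, 9. Readout: electrodes with mean firing ≥5 spikes/min; AUC across days; loss vs DMSO.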

COc1ccc(-c2ccccc2)cc1NNC(=O)OC(C)C
AC50 [1]: 79.5 µM (active) | outcome [2]: inactive | AC50 [3]: 77.9 µM (active)

Clc1cccc(C(Cl)(Cl)Cl)n1
outcome [4]: inactive | outcome [2]: inactive

CC1(C)CON(Cc2ccccc2Cl)C1=O
outcome [4]: inactive | AC50 [2]: 73.1 µM (active)

CC(C)(C)C(=O)C(Oc1ccc(Cl)cc1)n1cncn1 (stereo not drawn)
outcome [5]: inactive | AC50 [6]: 41.3 µM (active) | AC50 [7]: 38.7 µM (active)

O=C1C2CC=CCC2C(=O)N1SC(Cl)(Cl)Cl (stereo not drawn)
outcome [5]: inactive | AC50 [6]: 16.7 µM (active) and 15.7 µM (active) | AC50 [7]: 9.85 µM (active) | outcome [7]: inactive

CCSC(=O)N1CCCCCC1
outcome [4]: inactive | outcome [5]: inactive | outcome [6]: inactive | outcome [1]: inactive | outcome [2]: inactive | outcome [3]: inactive | AC50 [7]: 3.42 µM (active)

COC(=O)NC(=S)Nc1ccccc1NC(=S)NC(=O)OC
outcome [4]: inactive | outcome [1]: inactive | outcome [2]: inactive | outcome [3]: inactive

CCOP(=S)(OCC)Oc1nc(Cl)n(C(C)C)n1
outcome [4]: inactive | outcome [1]: inactive | outcome [2]: inactive | outcome [3]: inactive

Cc1cc(C)nc(Nc2ccccc2)n1
AC50 [4]: 93.3 µM (active) | outcome [2]: inactive

COCc1cnc(C2=NC(C)(C(C)C)C(=O)N2)c(C(=O)O)c1 (stereo not drawn)
outcome [4]: inactive | outcome [1]: inactive | outcome [2]: inactive | outcome [3]: inactive

COP(=S)(OC)Oc1ccc([N+](=O)[O-])c(C)c1
outcome [4]: inactive | outcome [5]: inactive | outcome [6]: inactive | outcome [1]: inactive | outcome [2]: inactive | outcome [3]: inactive | outcome [7]: inactive

CS(=O)(=O)c1cc(C(F)(F)F)ccc1C(=O)c1cnoc1C1CC1
outcome [4]: inactive | outcome [5]: inactive | outcome [6]: inactive | outcome [1]: inactive | outcome [2]: inactive | outcome [3]: inactive | outcome [7]: inactive

CN=C=S
outcome [4]: inactive | outcome [1]: inactive | outcome [2]: inactive | outcome [3]: inactive

CC(C)Oc1cccc(NC(=O)c2ccccc2C(F)(F)F)c1
outcome [1]: inactive | outcome [3]: inactive

COP(=O)(OC)O/C(C)=C/C(=O)N(C)C
outcome [5]: inactive | outcome [6]: inactive | outcome [7]: inactive

O=c1n(Cl)c(=O)n(Cl)c(=O)n1Cl
outcome [4]: inactive | outcome [2]: inactive | outcome [3]: inactive

Nc1cnn(-c2ccccc2)c(=O)c1Cl
outcome [4]: inactive | outcome [2]: inactive

CCC(C)n1c(=O)[nH]c(C)c(Br)c1=O (stereo not drawn)
outcome [4]: inactive | outcome [1]: inactive | outcome [2]: inactive

CC(C)Nc1nc(Cl)nc(NC(C)C)n1
outcome [4]: inactive | outcome [2]: inactive
